According to PubChem BioAssay AID1851 (National Center for Advancing Translational Sciences (NCATS), 2009):
Where “and” joins values, the source holds several entries; their conditions need not be identical. Equal entries are not always repeated. The whole screen tested about 16,000 compounds, of which about 5,800 (36%) were called active. About 23% were inconclusive and are not listed. Calls follow the shape of the dose curve; as a rule, active = well fitted curve in the direction sought with a large enough effect; inconclusive = small, poorly fitted or top-dose-only effect, or effect the other way; inactive = no such curve, though single readings can be large or run the other way. Some of the results follow. A structure can be active in one record and inactive in another.

Biological target: Cytochrome P450 2C19 (Homo sapiens) (UniProt P33261)
Test: Cytochrome panel assay with activity outcomes
Settings: recombinant CYP, pro-luciferin dealkylation, luminescence, p450-cyp2c19; series mostly up to 57.1 µM; activity, negative = inhibition: at the top concentration
% is scaled to controls: 0 for no effect and ±100 for the full control effect.

Sequence of Cytochrome P450 2C19 (Homo sapiens) (P33261 whole entry, looked up): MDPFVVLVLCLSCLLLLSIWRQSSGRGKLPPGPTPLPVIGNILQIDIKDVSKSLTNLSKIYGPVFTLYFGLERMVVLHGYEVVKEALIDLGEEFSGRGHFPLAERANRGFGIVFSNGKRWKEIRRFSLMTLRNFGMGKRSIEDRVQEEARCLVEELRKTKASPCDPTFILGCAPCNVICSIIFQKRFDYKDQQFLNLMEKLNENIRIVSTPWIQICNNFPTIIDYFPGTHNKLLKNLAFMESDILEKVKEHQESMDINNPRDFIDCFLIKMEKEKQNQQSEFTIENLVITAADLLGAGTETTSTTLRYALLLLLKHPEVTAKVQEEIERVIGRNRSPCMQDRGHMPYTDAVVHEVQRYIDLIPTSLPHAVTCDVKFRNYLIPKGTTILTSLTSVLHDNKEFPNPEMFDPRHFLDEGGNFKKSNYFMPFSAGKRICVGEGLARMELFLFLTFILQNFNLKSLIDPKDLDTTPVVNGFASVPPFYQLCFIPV

Structure (SMILES)	AC50	activity, negative = inhibition
O=c1c(-c2cccc(F)c2)nc2cncnc2n1Cc1ccccc1Cl	0.794 µM (active)	–
CS(=O)(=O)N1CCC2(CCCN(c3ccncc3)C2)CC1	1.26 µM (active)	–
CNCC[C@@H](Oc1ccccc1C)c1ccccc1	–	11.6% (inactive)
CCc1c(C)sc(NC(=O)OC)c1C(N)=O	–	2.97% (inactive)
CC1(C)Oc2ccc(C#N)cc2[C@H](N2CCCC2=O)[C@H]1O	–	-39.4% (inactive)
C[C@H](NC(=O)Cn1cncn1)c1ccccc1	–	-19.3% (inactive)
COc1ccc(CC(=S)N2CCOCC2)cc1OC	10 µM (active)	–
CC[C@](N)(CCC(=O)O)C(=O)O	–	-20.8% (inactive)
COc1cccc(CSc2nnc(C(F)(F)F)n2Cc2ccc(F)cc2)c1	3.16 µM (active)	–
Nc1ncnc2c1nc(-c1ccccc1)n2[C@H]1O[C@@H](CO)[C@@H](O)[C@H]1O	–	-0.591% [at 11.4 µM] (inactive)
Cc1ccc(S(=O)(=O)/N=C2/NC(=O)/C(=C/c3cccnc3)S2)cc1	2.24 µM (active)	–
COc1ccc(/C=C/C(=O)Oc2cccc(/C=N/NC(=O)COc3c(C)cccc3C)c2)cc1	–	-25% (inactive)
COc1ccccc1NC(=O)Nc1nnc(-c2ccco2)s1	1.78 µM (active)	–
CCn1c(SCC(=O)NC2CCCCC2)nnc1-c1cc2cccc(OC)c2o1	10 µM (active)	–
O=C(Nc1cccc2ccccc12)c1cn(-c2ccccc2)nc1-c1cccs1	6.31 µM (active)	–
Cc1ccc(-n2[nH]c(C)c(C=Nc3ccc4[nH]c(=O)[nH]c4c3)c2=O)cc1C	–	-6.05% (inactive)
O=C(O)Cc1cccnc1	–	9.66% [at 11.4 µM] (inactive)
Cc1nnc(SCc2nc(N)nc(Nc3ccccc3)n2)s1	14.1 µM (active)	–
C/C(CCC(=O)OC[C@@H]1O[C@H](C#Cc2ccccc2)C=C[C@@H]1Oc1ccc(C)cc1)=N/OC[C@@H](O)COCc1ccco1	–	-32.2% [at 11.4 µM] (inactive)
COC(Cc1nnc(SC)n1-c1ccccc1)OC	–	-17% (inactive)
O=c1c(-c2ccc(Cl)cc2)nc2cnc(N3CCOCC3)nc2n1CCc1ccccc1	–	-18.1% (inactive)

Structure (SMILES)	AC50	activity, negative = inhibition
CN(C)Cc1ccccc1-c1cncnc1NCc1cccs1	–	-4.64% (inactive)
O=c1c2ccccc2ncn1CCCSc1ccccc1	1.41 µM (active)	–
O=C(c1ccc2c(=O)n(CC3CCCO3)c(=S)[nH]c2c1)N1CCN(c2ccccc2)CC1 (stereo unspecified)	11.2 µM (active)	–
Cc1ccccc1-c1cc(NCCN2CCOCC2)ncn1	–	-8.59% (inactive)
CSc1ccc2c(c1)[C@H](N1CCN(C)CC1)Cc1ccccc1S2	inactive and 2.51 µM (active) and 7.94 µM (active)	–
Cc1cc(NC(=O)CN2C(=O)NC(C)(c3ccc(OC(F)F)cc3)C2=O)no1 (stereo unspecified)	inactive	–
CCCC1C(=O)N(c2ccccc2)C1c1ccccc1 (stereo unspecified)	4.47 µM (active)	–
O=C(c1cc(C(F)(F)F)cc(C(F)(F)F)c1)N1CCC[C@@]2(CCN(c3ccccc3)C2)C1	–	-33.8% (inactive)
Cc1cc(NC(=S)NC(=O)CC(C)C)ccc1Br	3.55 µM (active)	–
COc1cc(CNCc2ccccn2)ccc1OCc1ccc(Cl)cc1Cl	3.98 µM (active)	–
S=C(NCCSCc1ccc(Cl)cc1Cl)Nc1ccccc1	1.12 µM (active)	–
Nc1c(-c2cccs2)cnn1-c1nc(-c2ccc(F)cc2)cs1	–	-22.7% (inactive)
O=C(Cn1cnc([N+](=O)[O-])c1)NCc1ccc(F)cc1	–	-0.808% (inactive)
CC(=O)N1CCC2(CCCN(c3cccc(-c4ccccc4)c3)C2)CC1	15.8 µM (active)	–
O=C(/C=C/c1cccnc1)c1ccc(NC(=O)c2cccc(Br)c2)cc1	2.51 µM (active)	–
CCC(c1nnnn1CCOC)N1CCN(C(=O)c2ccco2)CC1 (stereo unspecified)	3.98 µM (active)	–
O=C(O)c1ccccc1C1c2ccccc2Oc2ccccc21	–	9.43% [at 11.4 µM] (inactive)
COc1ncc2ncc(=O)n(C3CC3)c2n1	–	-16.9% (inactive)
C[N+](C)(C)CCC(=O)c1cccc2ccccc12	–	-12.3% (inactive)
Cc1ccc(C(=O)NN2CCOCC2)cc1	–	6.29% (inactive)
Cc1ccc(/C=N\NC(=O)c2cc(OCC(F)(F)F)ccc2OCC(F)(F)F)cc1	–	-0.0019% (inactive)

Structure (SMILES)	AC50	activity, negative = inhibition
CC[N+](CC)(CC)CC[C@](O)(c1ccccc1)C1CCCCC1	–	-27.2% [at 25.6 µM] (inactive)
N=C(N)SCc1nc(-c2ccc(Cl)cc2)no1	1 µM (active)	–
C/C(CCN1CCCCc2nc(C)c(C)cc21)=N\O[C@@H](C)CN1CCCCc2nc(C)c(C)cc21	–	42.7% [at 11.4 µM] (inactive)
O=S(=O)(c1ccccc1)N1CCC[C@@]2(CCN(Cc3nccs3)C2)C1	7.94 µM (active)	–
CC(=O)Nc1ccc(OCC(O)Cn2cnc3ccccc32)cc1 (stereo unspecified)	22.4 µM (active)	–
CS(=O)(=O)Nc1cccc(-c2ccc3ncnc(NCCN4CCOCC4)c3c2)c1	–	-39.7% (inactive)
CCOC(=O)CSc1nc(-c2ccccc2)nc2ccccc12	4.47 µM (active)	–
Cc1ccc(C(=O)c2c[nH]c(C(=O)NCCCN3CCOCC3)c2)cc1	–	-7.11% (inactive)
CCCCCc1nc2c(C#N)c(-c3ccc(Cl)cc3)ccn2n1	7.94 µM (active)	–
COc1ccccc1CNc1ncncc1-c1cccc(C#N)c1	3.16 µM (active)	–
CS(=O)(=O)N1CCC2(CC1)CN(C(=O)Nc1cccc(C#N)c1)C2	–	-28.2% (inactive)
CCC(C)n1c(NC(=O)c2ccccc2)c(C#N)c2nc3ccccc3nc21 (stereo unspecified)	28.2 µM (active)	–
CCCC(=O)Nc1ccc(C(=O)Nc2cc(C(F)(F)F)ccc2Cl)cc1	20 µM (active)	–
COc1cc(C=O)ccc1OCCCOc1ccccc1C(=O)O	–	-6.37% (inactive)
COCCN1C(=O)C(=O)/C(=C(/O)c2cccc(OC)c2)C1c1ccco1 (stereo unspecified)	–	-15.3% (inactive)
O=C(c1ccc2nc3ccc(Cl)cc3c(=O)n2c1)N1CCOCC1	–	-7.4% (inactive)
Cc1cccc(CNc2cc(-c3cccc(C#N)c3)ncn2)c1	6.31 µM (active)	–
Cc1ccc(S(=O)(=O)Oc2cc(N)c3c(n2)CCC3)cc1	1 µM (active)	–
CC(=O)c1cnc2c(C(=O)O)cnn2c1C	–	-3.66% (inactive)
